This is part of a sample that, as a whole, favours compounds with a hit. Of some 79,000 tested, about 15% had one in any assay. Unmarked numbers belong to inactive results. The source made the active and inactive calls. No stated cut-off is given here; in the data, active means growth inhibition above about 70%; inactive means the rest.
Experiment: NCI Yeast Anticancer Drug Screen. Data for the bub3 strain (AID 167)
Conditions: S. cerevisiae bub3 mutant strain, stronger effect = higher value
Description: Growth inhibition of yeast strains with defined genetic alterations is measured as a screen for potential anti-cancer activity. Selected strains with alterations in DNA damage repair or cell cycle control were exposed to compounds and growth inhibition was measured relative to vehicle treated controls. The strain used in this assay is bub3

[1] = at 5.0 µM (retest, dose inferred, filed as 0.5)
[2] = at 50.0 µM (retest, dose inferred, filed as 5.0)

Compound: Nc1cc(F)cc2c1-c1ccc(F)cc1C2
- growth inhibition (at 1.2 µM): -1%
- growth inhibition (at 3.7 µM): -2%
- growth inhibition [1]: 3%
- growth inhibition (at 11.0 µM): -2%
- growth inhibition (at 33.0 µM): 16%
- growth inhibition [2]: 27%
- growth inhibition (at 50.0 µM): 78.5% (active)
- growth inhibition (at 100.0 µM): 91% (active)

Compound: O=C1c2cccc3cc([N+](=O)[O-])cc(c23)C(=O)N1CCN1CCCC1
- growth inhibition (at 1.2 µM): 9%
- growth inhibition (at 3.7 µM): 20%
- growth inhibition [1]: 9%
- growth inhibition (at 11.0 µM): 13%
- growth inhibition (at 33.0 µM): 17%
- growth inhibition [2]: 12%
- growth inhibition (at 50.0 µM): -11.2%
- growth inhibition (at 100.0 µM): 35%

Compound: Clc1nc(C(Cl)Cl)nc2sc3c(c12)CCCC3
- growth inhibition (at 1.2 µM): 5%
- growth inhibition (at 3.7 µM): 3%
- growth inhibition [1]: 0%
- growth inhibition (at 11.0 µM): 8%
- growth inhibition (at 33.0 µM): 27%
- growth inhibition [2]: 96% (active)
- growth inhibition (at 50.0 µM): 92.1% (active)
- growth inhibition (at 100.0 µM): 43%

Compound: Oc1ccc(C=Nc2ccccc2O)cc1
- growth inhibition (at 1.2 µM): 75% (active)
- growth inhibition (at 3.7 µM): 82% (active)
- growth inhibition [1]: 55%
- growth inhibition (at 11.0 µM): 81% (active)
- growth inhibition (at 33.0 µM): 83% (active)
- growth inhibition [2]: 86% (active)
- growth inhibition (at 50.0 µM): 80.3% (active)
- growth inhibition (at 100.0 µM): 92% (active)

Compound: O=Nn1c2ccccc2c2cc([N+](=O)[O-])ccc21
- growth inhibition (at 1.2 µM): 4%
- growth inhibition (at 3.7 µM): 19%
- growth inhibition [1]: 19%
- growth inhibition (at 11.0 µM): 55%
- growth inhibition (at 33.0 µM): 88% (active)
- growth inhibition [2]: 71% (active)
- growth inhibition (at 50.0 µM): 84.8% (active)
- growth inhibition (at 100.0 µM): 96% (active)

From PubChem BioAssay (NCI)
